The nature of assay [1]: ACEA_ER_80hr: ACEA Biosciences xCELLigence Real-Time Cell Analysis on Estrogen Receptor Agonism for Proliferation (AID 2282667; active = hit-call score of the fitted dose curve at least 0.9, where 1 is the maximum). The note with it: T47D proliferation, impedance (xCELLigence), 80 h. An outline of the steps:
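Impedance readout (RT-CES) of T47D proliferation at 80 h post-dose; gain of signal vs DMSO baseline. Compounds: 8 conc, 1:4 serial, top 100 uM final, ≤0.5% DMSO; biological duplicate.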

Assay [2] can be described thus: ATG_CRE_CIS: Attagene CIS-FACTORIAL HepG2 Assay for human cAMP Responsive Element (CRE) binding protein 3 (AID 2282926). The note with it: HepG2 CRE cis-reporter, Attagene multiplexed mRNA; actives raise or lower the signal. The essentials:
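Endogenous CRE-binding activity in HepG2 is reported through a cis-regulated transfected reporter. Following a day of exposure, mRNA levels are determined by reverse transcription PCR and fluorescent fragment analysis; fits run in both directions versus DMSO.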

For assay [3], the target named is CCAAT/enhancer-binding protein beta (Homo sapiens) (UniProt P17676). Nature of the assay: ATG_C_EBP_CIS: Attagene CIS-FACTORIAL HepG2 Assay for human CCAAT/Enhancer Binding Protein (C/EBP) beta (AID 2282927). The note with it: HepG2 Attagene cis-factorial transcription factor reporter; actives raise or lower the signal. An outline of the steps: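 HepG2 transiently transfected with multiplexed reporter units under cis-regulatory promoters reporting endogenous C/EBPb activity. After 24 h exposure, reporter mRNA assayed by RT-PCR, fluorescent labelling, HpaI digestion and capillary electrophoresis; bidirectional fitting versus DMSO.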
CCAAT/enhancer-binding protein beta (Homo sapiens), sequence (P17676 whole entry, looked up): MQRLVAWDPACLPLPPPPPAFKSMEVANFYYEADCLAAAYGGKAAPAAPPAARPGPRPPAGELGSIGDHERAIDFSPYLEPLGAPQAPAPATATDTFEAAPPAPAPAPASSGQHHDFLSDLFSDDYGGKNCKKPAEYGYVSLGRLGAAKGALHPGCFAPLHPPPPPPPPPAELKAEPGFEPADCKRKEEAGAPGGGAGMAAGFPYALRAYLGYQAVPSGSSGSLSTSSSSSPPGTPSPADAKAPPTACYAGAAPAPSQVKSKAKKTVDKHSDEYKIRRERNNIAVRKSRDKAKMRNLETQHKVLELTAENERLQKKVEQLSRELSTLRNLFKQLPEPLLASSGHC

Assay [4] in a line: ATG_CMV_CIS: Attagene CIS-FACTORIAL HepG2 Assay for human CMV (Internal Marker) (AID 2282928).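 Also: endpoint acts as a background internal control marker rather than a target.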 Particulars: HepG2 CMV promoter reporter, transcription factor profiling; actives raise or lower the signal. The essentials: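 HepG2 cells transiently transfected with multiple cis-regulated reporter units; 24 h compound exposure. Reporter mRNA quantified by RT-PCR, 6-FAM primer-extension labeling, HpaI digestion and capillary electrophoresis; bidirectional fitting against DMSO baseline.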

Assay [5] can be described thus: ATG_DR4_LXR_CIS: Attagene CIS-FACTORIAL HepG2 Assay for human Liver X Receptor (LXR), DR4 submotif (AID 2282929). The note with it: HepG2 Attagene DR4 cis-reporter, mRNA transcription; actives raise or lower the signal. An outline of the steps: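 Measures endogenous transcription factor activity via a DR4-driven reporter transcript in human HepG2 cells. Compounds incubated 24 h; mRNA quantified by RT-PCR and capillary electrophoresis, analysed as gain or loss of signal versus DMSO.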

Assay [6] addresses Aryl hydrocarbon receptor (Homo sapiens) (UniProt P35869). Kind of assay: ATG_Ahr_CIS: Attagene CIS-FACTORIAL HepG2 Assay for human Aryl Hydrocarbon Receptor (Ahr) (AID 2282930). The note with it: HepG2 AhR cis-factorial reporter transcription; actives raise or lower the signal. The essentials: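 HepG2 cells transiently transfected with cis-element-driven multiplexed reporter units; endogenous AhR activity read as reporter mRNA 24 h after dosing, via RT-PCR, 6-FAM labelling, HpaI digestion and capillary electrophoresis. Bidirectional fit relative to DMSO.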

A short description of assay [7]: ATG_AP_2_CIS: Attagene CIS-FACTORIAL HepG2 Assay for human Activator Protein 2 (AP-2) (AID 2282932). Particulars: HepG2 AP-2 cis-reporter, Attagene transcription factor profiling; actives raise or lower the signal. The essentials: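 Multiplexed mRNA reporter assay in HepG2: cis-regulated units report endogenous factor activity after 24 h treatment. Fluorescence from capillary electrophoresis of RT-PCR products gives the signal, with DMSO as baseline.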

Assay [8] in a line: ATG_BRE_CIS: Attagene CIS-FACTORIAL HepG2 Assay for human Bone Morphogenetic Protein (BMP) Response Element (BRE) (AID 2282933). The note with it: HepG2 BMP response element reporter, Attagene transcription factor profiling; actives raise or lower the signal. The essentials:
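A HepG2 multiplex reporter system measured inducible reporter mRNA 24 h post-dosing. Detection: RT-PCR, 6-FAM primer extension, HpaI digestion, capillary electrophoresis. Activity fitted bidirectionally relative to DMSO.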

Assay [9] concerns the target Retinoic acid receptor alpha (Homo sapiens) (UniProt P10276). Kind of assay: ATG_DR5_RAR_CIS: Attagene CIS-FACTORIAL HepG2 Assay for human Retinoic Acid Receptor Alpha (RARE), DR5 submotif (AID 2282934). Particulars: HepG2 Attagene cis-factorial RARE DR5 reporter, mRNA; actives raise or lower the signal. An outline of the steps: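 HepG2 cells transiently transfected with multiplexed reporter units; DR5 cis-element drives reporter through endogenous transcription factors. After 24 h dosing, reporter mRNA quantified by RT-PCR, fluorescent labeling, HpaI digestion and capillary electrophoresis; bidirectional fitting versus DMSO.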

The structures appear in SMILES notation. Results filed as inconclusive are left out. Calls of active or inactive are those of the source. The calls were made as follows, unless noted: active = hit-call score of the fitted dose curve at least 0.9, where 1 is the maximum; inactive = score below 0.9.

A word on the AC50: it is the midpoint of the concentration-response curve, whichever way the signal moves.

Aryl hydrocarbon receptor (Homo sapiens), sequence (P35869 whole entry, looked up): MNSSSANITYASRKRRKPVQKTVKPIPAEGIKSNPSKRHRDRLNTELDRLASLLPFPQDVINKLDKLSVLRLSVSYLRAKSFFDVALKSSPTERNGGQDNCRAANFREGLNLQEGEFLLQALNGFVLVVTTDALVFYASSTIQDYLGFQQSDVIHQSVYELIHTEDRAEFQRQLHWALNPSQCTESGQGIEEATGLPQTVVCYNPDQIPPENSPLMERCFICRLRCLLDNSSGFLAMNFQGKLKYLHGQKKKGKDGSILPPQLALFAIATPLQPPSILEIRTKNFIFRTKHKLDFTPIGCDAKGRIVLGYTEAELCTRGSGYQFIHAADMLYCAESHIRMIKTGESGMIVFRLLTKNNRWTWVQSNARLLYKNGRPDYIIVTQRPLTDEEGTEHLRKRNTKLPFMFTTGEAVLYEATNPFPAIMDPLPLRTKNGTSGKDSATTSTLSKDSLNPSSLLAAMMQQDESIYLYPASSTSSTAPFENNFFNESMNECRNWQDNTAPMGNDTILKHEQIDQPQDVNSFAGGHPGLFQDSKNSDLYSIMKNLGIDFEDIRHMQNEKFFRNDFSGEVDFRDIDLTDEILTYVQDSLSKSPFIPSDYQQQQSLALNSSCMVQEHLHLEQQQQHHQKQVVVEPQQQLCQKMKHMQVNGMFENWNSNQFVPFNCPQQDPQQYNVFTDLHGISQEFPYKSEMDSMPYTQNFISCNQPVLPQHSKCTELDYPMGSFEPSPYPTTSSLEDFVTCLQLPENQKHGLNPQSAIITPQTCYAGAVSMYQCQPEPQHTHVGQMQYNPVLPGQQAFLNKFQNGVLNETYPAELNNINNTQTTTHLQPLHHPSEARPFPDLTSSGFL
Retinoic acid receptor alpha (Homo sapiens), sequence (P10276 whole entry, looked up): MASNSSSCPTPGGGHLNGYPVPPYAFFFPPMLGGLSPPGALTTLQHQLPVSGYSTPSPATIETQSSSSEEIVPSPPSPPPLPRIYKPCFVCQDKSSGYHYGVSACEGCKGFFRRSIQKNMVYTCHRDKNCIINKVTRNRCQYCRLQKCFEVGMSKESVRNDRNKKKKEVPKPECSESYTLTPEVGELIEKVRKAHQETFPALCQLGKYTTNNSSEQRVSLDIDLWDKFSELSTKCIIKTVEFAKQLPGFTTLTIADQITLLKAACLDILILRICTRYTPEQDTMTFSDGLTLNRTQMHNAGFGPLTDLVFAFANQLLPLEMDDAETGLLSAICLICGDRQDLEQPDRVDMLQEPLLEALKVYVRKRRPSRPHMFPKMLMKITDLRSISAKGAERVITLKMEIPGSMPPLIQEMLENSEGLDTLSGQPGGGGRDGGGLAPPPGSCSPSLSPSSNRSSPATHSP

Take `Nc1ccc(S(=O)(=O)Nc2nccs2)cc1`: the compound was classed as inactive in assay [1], in assay [2], in [3], in assay [4], in [5] and in [6]. Besides, the call in [7], in [8] and in assay [9] was inactive.
In the case of `CC/C=C\CCOC(=O)c1ccccc1`, the compound was called inactive in [1], in assay [2], in assay [3], in assay [4], in [5] and in assay [6]. For the same compound, the compound was classed as inactive in assay [7], in assay [8] and in [9].
Take `Cc1ccc(S(=O)(=O)OCC(F)(F)C(F)(F)C(F)(F)C(F)(F)C(F)(F)C(F)F)cc1`: the outcome in [1], in assay [2], in assay [3], in [4], in assay [5] and in assay [6] was inactive. The result in assay [7], in [8] and in [9] was inactive.
On to `CC(=O)Nc1ccc(N=Nc2cc(C)ccc2O)cc1`, for which the compound was classed as inactive in [1], in assay [2], in assay [3], in assay [4], in assay [5] and in assay [7]. Further, the compound was called inactive in assay [8] and in assay [9]. In addition, the AC50 in assay [6] was 17.7 µM (active).
In the case of `C#C[C@]1(O)CC[C@H]2[C@@H]3CCc4cc(OC)ccc4[C@H]3CC[C@@]21C`, the results for the AC50 in assay [1] and in assay [4] were 0.0054 µM (active) and 48.2 µM (active), respectively. Further, the compound was called inactive in [2], in assay [3], in assay [5], in assay [6], in [7] and in assay [8]. Besides, the compound was called inactive in assay [9].
For `CCCCCCC(C)OC(=O)CCCCC(=O)OC(C)CCCCCC` (stereo not drawn), the call in assay [1], in [2], in [3], in assay [4], in assay [5] and in assay [6] was inactive. The compound was called inactive in assay [7], in assay [8] and in assay [9].
As for `O=S(=O)(OCC(F)F)C(F)(F)F`, the result in [1], in assay [2], in assay [3], in [4], in assay [5] and in assay [6] was inactive. Besides, the outcome in assay [7], in assay [8] and in [9] was inactive.
As to `C(=C(c1ccccc1)c1ccccc1)c1ccccc1`, the values for the half-maximal activity concentration (AC50) in assay [1], in assay [4] and in assay [5] were 0.647 µM (active), 30 µM (active) and 59 µM (active), respectively. In addition, the compound was called inactive in assay [2], in assay [3], in assay [6], in [7], in assay [8] and in [9].
Take `[Co]`: the outcome in [1], in assay [2], in [3], in [4], in assay [5] and in assay [6] was inactive. The outcome in assay [7], in [8] and in assay [9] was inactive.
Take `Nc1ccc([N+](=O)[O-])cc1O`: the call in assay [1], in assay [2], in assay [3], in [4], in assay [5] and in assay [7] was inactive. The compound was classed as inactive in [8] and in assay [9]. Besides, the AC50 in assay [6] was 25.5 µM (active).
Regarding `FC(F)(F)C(F)(F)C(F)(F)C(F)(F)C(F)(F)C(F)(F)C(F)(F)C(F)(F)F`, the outcome in [1], in [2], in assay [3], in assay [4], in assay [5] and in assay [6] was inactive. The outcome in [7], in assay [8] and in [9] was inactive.
As to `OCC(F)(F)C(F)(F)C(F)(F)C(F)(F)C(F)(F)C(F)(F)F`, the compound was classed as inactive in assay [1], in [2], in assay [4], in [5], in assay [6] and in assay [7]. In addition, the result in assay [8] and in assay [9] was inactive. In addition, in [3], the AC50 is 204 µM (active).
For the compound `CCCCC(CC)COP(=O)(O)OCC(CC)CCCC` (stereo not drawn), the outcome in assay [1], in assay [2], in assay [3], in assay [4], in assay [6] and in assay [7] was inactive. Also, the compound was called inactive in [8] and in assay [9]. The half-maximal activity concentration (AC50) in assay [5] is 42 µM (active).
For the compound `CCN(Cc1cccc(S(=O)(=O)O)c1)c1ccc(C(=C2C=CC(=[N+](CC)Cc3cccc(S(=O)(=O)O)c3)C=C2)c2ccc(O)cc2S(=O)(=O)[O-])cc1`, the outcome in [1], in [2], in assay [3], in [4], in assay [5] and in assay [7] was inactive. Further, the compound was called inactive in assay [8] and in [9]. The AC50 in assay [6] was 33 µM (active).
In the case of `OCC(F)(F)C(F)(F)C(F)(F)F`, the outcome in assay [1], in [2], in assay [3], in assay [4], in assay [5] and in [6] was inactive. Moreover, the compound was classed as inactive in assay [7], in [8] and in assay [9].
In the case of `O=C(O)C(F)(OC(F)(F)C(F)(OC(F)(F)C(F)(OC(F)(F)C(F)(F)C(F)(F)F)C(F)(F)F)C(F)(F)F)C(F)(F)F` (stereo not drawn), the outcome in assay [1], in assay [2], in [3], in [4], in assay [5] and in [6] was inactive. The compound was classed as inactive in [7], in assay [8] and in assay [9].
Consider `FC(F)(F)C(F)(F)C(F)(F)CI`, for which the outcome in assay [1], in assay [2], in assay [3], in assay [4], in [5] and in assay [6] was inactive. Moreover, the compound was classed as inactive in assay [7], in [8] and in [9].
